Screening results from PubChem BioAssay.
A selection: hits, their analogues and other compounds. The true share with any hit is near 11%.
hNpr1 antagonist = antagonists of human natriuretic peptide receptor Npr1; actives 1.6% (n = 76,000); HEK293 hNpr1 GloSensor cGMP, ANP-stimulated luminescence; P16066; AID 1347048; Potency, µM (titrated, usually from 46.3 µM), actives largely listed as inhibitors; calls by dose curve; also: nearly all actives have a fitted effect of over 60% in size
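HEK293 cells stably expressing human Npr1 and cGMP GloSensor pGS-40F, loaded 2 h with 2% GloSensor reagent, given compound 30 min at room temperature. Luminescence read before and 20 min after 0.1 nM hNppA.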
FLuc inh = blocks purified firefly luciferase enzyme activity; P08659; purified P. pyralis luciferase, luminescence, biochemical; Potency, µM (highest dose often 115 µM), actives largely listed as inhibitors; actives 2.5% (n = 76,000); AID 1347043; also: nearly all actives have a fitted effect of over 65% in size
Target sequence (P08659 whole entry, looked up): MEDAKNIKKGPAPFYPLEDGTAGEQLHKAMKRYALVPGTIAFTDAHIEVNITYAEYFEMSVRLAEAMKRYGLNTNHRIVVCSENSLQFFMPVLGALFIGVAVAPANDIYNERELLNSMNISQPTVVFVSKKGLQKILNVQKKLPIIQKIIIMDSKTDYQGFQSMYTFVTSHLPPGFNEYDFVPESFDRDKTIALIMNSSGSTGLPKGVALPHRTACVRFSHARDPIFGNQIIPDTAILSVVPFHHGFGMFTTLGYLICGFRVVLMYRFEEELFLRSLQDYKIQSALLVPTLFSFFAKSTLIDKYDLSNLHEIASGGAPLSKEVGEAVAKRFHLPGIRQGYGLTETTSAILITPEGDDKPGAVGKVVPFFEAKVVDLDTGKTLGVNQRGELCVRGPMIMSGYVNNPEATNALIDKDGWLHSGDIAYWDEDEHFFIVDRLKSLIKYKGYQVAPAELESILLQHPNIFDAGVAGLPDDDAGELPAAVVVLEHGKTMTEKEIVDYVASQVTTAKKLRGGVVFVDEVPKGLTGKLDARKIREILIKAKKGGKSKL
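FLuc 10nM, D-luciferin 10uM, ATP 10uM, Mg acetate 10mM, Tris acetate pH 7.5, Tween/BSA; cpd qHTS; enzyme added last; CCD luminescence.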
HEK293 tox = cytotoxic compounds in HEK 293 cells. actives 6.6% (n = 94,000). HEK 293 viability, ATP luminescence (CellTiter-Glo), 48-72 h. Potency, µM (highest dose often 115 µM), actives largely listed as inhibitors. AID 1345083; also: nearly all actives have a fitted effect of over 60% in size
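CellTiter-Glo luminescence (cellular ATP) was read after 48 or 72 hr of compound exposure at 37 degree Celsius. Cells were HEK 293 plated at 250 cells/well.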
NIH3T3 tox = NIH 3T3 cell cytotoxicity; NIH 3T3 viability, CellTiter-Glo ATP luminescence, 48-72 h; Potency, µM (top dose mostly 96.7 µM), usual class: inhibitors; actives 4.3% (n = 94,000); also: nearly all actives have a fitted effect of over 55% in size
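Viability of NIH 3T3 cells after 48 or 72 hr compound treatment at 37 °C was assessed by CellTiter-Glo, with luminescence imaged following a 10 min room-temperature step.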
Numbers stand for hits; 0 = inactive; ? = inconclusive; - = no result given; ! = not active in a repeat. Unless noted, calls follow the shape of the dose curve; as a rule, active = well fitted curve in the direction sought with a large enough effect; inconclusive = small, poorly fitted or top-dose-only effect, or another doubt; inactive = no such curve, though single readings can be large; an effect the other way counts as inactive or inconclusive.

SMILES | hNpr1 antagonist | FLuc inh | HEK293 tox | NIH3T3 tox
O=C(NC1CCN(c2cc(-c3ccc(F)cc3)[nH]n2)C1)c1cccc(F)c1 (stereo not given) | 0 | 0 | 40µM | ?
COc1cccc2ccc(N3CCN(Cc4ccccc4)CC(O)C3)nc12 (stereo not given) | 0 | 0 | ? | 0
CC(C)C(=O)N1CCC(CCOc2ccc(F)cc2)C1 (stereo not given) | 0 | 0 | ? | ?
CCS(=O)(=O)c1ccc2oc([C@H]3CCN(Cc4c[nH]c5ccccc45)C3)nc2c1 | 0 | 0 | ? | ?
Cc1nnc2ccc(N3CCCN(C(=O)NC(C)C)CC3)nn12 | - | - | 0 | 0
CN(C)c1cccc(-c2cnc(Nc3cccc(N[S+](C)(=O)[O-])c3)c3c2CCO3)c1 | ? | ? | 20µM | ?
COc1ccc(C(=O)N2CCN(c3nccc(Nc4ccccc4OC)n3)CC2)cc1 | - | - | 40µM | ?
COc1cc(Nc2nc(-c3ccccc3)no2)cc(OC)c1OC | 0 | 32µM | ? | ?
c1ccc(-c2ccc3ncc(Nc4ccccn4)n3n2)cc1 | 0 | 0 | ? | ?
CCOc1ccccc1C(=O)N1CCC2(CC1)NC(=O)N(c1ccccc1)N2 | 0 | 0 | ? | ?
O=c1c2nc(-c3cccc(O)c3)ccc2ncn1-c1ccccc1 | 0 | 71µM | ? | 8.9µM
COc1ccccc1CN1CCNc2cnc(-c3ccccc3)cc2C1 | 0 | 0 | 79µM | ?
NC1CC(c2nnc(COc3ccc4c(c3)CCNCC4)n2C2CC2)C1 (stereo not given) | 0 | 0 | 18µM! | ?
CC1(CCCCN2CCOCC2)COc2ccc(C(=O)NCc3ccccc3)cc2N1 (stereo not given) | 0 | 0 | ? | 0
O=C(NCCc1ccccc1F)c1ccc2nnc(-c3cccc(C(F)(F)F)c3)n2c1 | - | - | ? | 35.5µM
O=C(NCC1CC1)c1nc2cccnc2n(C2CC2)c1=O | - | - | 0 | 0
COc1cc(OCc2ccccc2)ccc1CN1CC[C@@]2(O)CCNC[C@H]2C1 | 0 | 0 | 22µM | 20µM
CCCC(C)C(=O)N1CCc2[nH]nc(C(=O)NCCCc3ccccc3)c2C1 (stereo not given) | - | - | 35.5µM | 39.8µM
CC1(C(=O)N2CCC(c3ccccc3)CC2)CCc2cnc(Nc3ccncc3)nc21 (stereo not given) | ? | 0 | 71µM | ?
COc1cc(CNC(=O)c2nc(C(O)c3ccccn3)oc2C)cc(OC)c1 (stereo not given) | 0 | 0 | ? | 79µM
CC1=C[C@@H](CN2CCN(c3ncccn3)CC2)[C@H](C(C)C)C[C@H]1Cc1nnc(Cc2c[nH]c3ccccc23)o1 | 0 | 0 | 45µM | ?
Fc1ccc(Nc2cnc3ccc(-c4ccccc4)nn23)cc1 | 0 | 0 | 100µM | 79.4µM
CNS(=O)(=O)CCNc1nc(-c2ccccn2)nc2c1c(C)nn2C | 0 | 0 | 0 | 0
O=C(Cc1cccc(F)c1)N1CCC(Cc2nncn2CC2CC2)C1 (stereo not given) | - | - | 0 | ?
O=C(NCc1ccc2c(c1)OCO2)c1nc(-c2ccsc2)c2ccccn12 | 0 | ? | ? | 0
SMILES | hNpr1 antagonist | FLuc inh | HEK293 tox | NIH3T3 tox
Cc1ccc(CC(=O)N2c3ccccc3CC2c2nnc(C3CCOCC3)o2)cc1 (stereo not given) | 0 | 0 | 0 | ?
CCNC(=O)OC1CCN(C(=O)CC(C)C)CC(=O)N(C)c2ccccc21 (stereo not given) | - | - | 0 | ?
O=C(c1cccc(Cl)c1)N1CCc2nc(-c3ccccc3)nc(-c3ccc(Cl)cc3)c2C1 | 0 | 0 | 28µM | ?
Cc1ccc(C(=O)NC2CCCN(CCn3nc4n(c3=O)CCCC4)C2)cc1 (stereo not given) | - | - | 0 | 0
Cc1ccc(-c2cn3cc(C(=O)NCc4ccccn4)nc3s2)cc1 | - | - | 79µM | ?
O=C(NCc1ccco1)C1CN(S(=O)(=O)c2ccccc2)CC12CCCCC2 (stereo not given) | 0 | 0 | ? | 0
COCC(=O)N1CCC(N2C(=O)c3c(c(C)nn3-c3ccccc3)C2C)C1 (stereo not given) | - | - | 0 | 0
Cc1noc(C)c1-c1cc2cc(CN(C)C)oc2c(NCCOc2ccccc2)n1 | 0 | 0 | ? | 79µM
CC(=O)N1CCN(c2nc3c(s2)CC(C(=O)Nc2cc(Cl)ccc2F)CC3)CC1 (stereo not given) | 0 | 0 | 40µM | ?
OC(c1ccccc1)c1nc(Nc2ccc(C(F)(F)F)cc2)n[nH]1 (stereo not given) | 0 | 0 | ? | ?
CCN1CCCC2(Cc3ccccc3CN(C(C)=O)C2)C1 (stereo not given) | - | - | 0 | 0
NCC1CCCN(Cc2ccc(-c3nc(-c4ccncc4)cc(=O)[nH]3)cc2)C1 (stereo not given) | 0 | 0 | 0 | 0
O=C(c1ccncc1)N1CCN(Cc2ccccc2-c2cccnc2)CC1 | - | - | 0 | 0
O=C(Nc1ccc(OC(F)(F)F)cc1)c1cc(-c2ccc[nH]2)n[nH]1 | 0 | ? | 13µM | 25µM
CN(C)C[C@@H]1CN(c2ncccn2)C[C@H]1NC(=O)c1nn(C)c2ccccc12 | 0 | 0 | 0 | 0
O=C(Cc1ccccc1)N1CCCC2(CN[S+](=O)([O-])c3cccnc3N2)C1 (stereo not given) | - | - | 0 | 0
CC(C)Cc1cc(CNC(=O)Nc2nnc(C(C)(C)C)s2)on1 | 0 | 0 | 45µM | ?
COc1ccccc1-c1cnc(Nc2cccc(N[S+](C)(=O)[O-])c2)c2c1CCO2 | 32µM | ? | 40µM | 20µM
COc1ccc(-c2nc(C(C)C)nc3c2CCN(C(=O)c2ccccc2C)CC3)cc1 | 0 | 0 | ? | ?
COCC(=O)N1CCN(CCCn2nc3n(c2=O)CCCC3)CC1 | - | - | 0 | 0
CC(=O)N(C1CC1)C1CCOC2(CCN(C(=O)c3cc(C)n(C)n3)CC2)C1 (stereo not given) | - | - | 0 | 0
CCCCOc1c(CNC(C)c2ncccc2C)cccc1OC (stereo not given) | 0 | 0 | 39.8µM | 28.2µM
O=C(c1nnc(CNc2ccc(OC(F)(F)F)cc2)n1-c1ccccc1)N1CCC[C@@H]1CN1CCCC1 | 0 | 0 | 71µM | ?
O=C(NCCc1ccccn1)C1c2ccccc2C(=O)N(C2CCCCC2)C12CCCCC2 (stereo not given) | 0 | 0 | 45µM | ?
COc1ccc(NC(=O)c2ccc3c(c2)C2(CCN(C)C2)CN3CC2CC2)cc1 (stereo not given) | 0 | 0 | 50.1µM | 25.1µM
SMILES | hNpr1 antagonist | FLuc inh | HEK293 tox | NIH3T3 tox
COc1cccc(C(=O)NC[C@@H]2CC[C@H]3C[C@@H]2C3(C)C)c1 | 0 | 0 | 89µM | ?
O=C(C[C@@H]1CCNC[C@@H]1Cc1cc(-c2ccccc2)on1)N1CCc2ccccc2C1 | 0 | 0 | 40µM | 32µM
c1ccc(-c2ccc3ncc(Nc4ccc(N5CCOCC5)cc4)n3n2)cc1 | 0 | 0 | ? | ?
COc1ccc(OC)c(NC(=O)C2CCN(c3cnc4nccnc4c3)CC2)c1 | 0 | 0 | 40µM | ?
CC(=O)NC[C@@H]1C=C(C)[C@H](Cc2nc3ccc(F)cc3[nH]2)C[C@H]1C(C)C | 0 | 0 | 45µM | 79µM
Cn1nc(N2CCC(NS(=O)(=O)c3ccccc3F)CC2)ccc1=O | - | - | 0 | 0
Cc1ncsc1CCCNc1nc(-c2ccccn2)nc2c1CCNCC2 | 0 | 0 | 0 | 0
CC(C)C(=O)NCC12CCCC=C1N(CC1CC1)C(=O)CC2 (stereo not given) | - | - | 0 | 0
OCc1ccc(CN2C[C@H](O)C[C@H]2c2nc(-c3ccccc3)no2)o1 | 0 | 45µM | 0 | 0
Cc1ccc(C(=O)N2CCc3nc(-c4ccc(Cl)cc4)nc(-c4ccccc4)c3C2)cc1 | 0 | ? | 50µM! | ?
c1ccc(Oc2ccccc2-c2cc3c(cn2)CN(Cc2ccncc2)CCN3)cc1 | 0 | 0 | ? | ?
